Test results from the supplement of paper PMC6897291.

Experiments:
[1] = system: U-2932; test: growth inhibition by drug alone (1 - RLU/untreated control) (fraction); higher = stronger inhibition; conditions: 177Lu-lilotomab satetraxetan 0 ug/ml
Outline: (§1)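 With or without 18 h pretreatment by a radiolabelled anti-CD37 antibody conjugate (~600 MBq/mg; 0.5 µg/ml RIVA, 1 µg/ml U-2932), RIVA and U-2932 cells were washed and plated at 3,000 cells/well. Pre-printed compound doses were 10/100 nM for RIVA and 10/1,000 nM for U-2932. Growth inhibition uses RealTime-Glo RLU relative to the untreated no-drug wells. The calculation is 1 − RLU/mean of 48 such wells per plate, with reads daily from day 3 after 1 h at 37°C.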

[2] = system: RIVA; test: as above; conditions: 177Lu-lilotomab satetraxetan 0 ug/ml
Outline: as §1

[3] = system: U-2932; test: growth inhibition by drug plus 177Lu-lilotomab satetraxetan (1 - RLU/untreated control) (fraction); higher = stronger inhibition; conditions: 177Lu-lilotomab satetraxetan 1 ug/ml
Outline: as §1

[4] = system: RIVA; test: as above; conditions: 177Lu-lilotomab satetraxetan 0.5 ug/ml
Outline: as §1

| Structure (SMILES) | growth inhibition by drug alone ([1]; 10 nM, time (day): 3) | growth inhibition by drug alone ([1]; 10 nM, time (day): 4) | growth inhibition by drug alone ([1]; 10 nM, time (day): 5) | growth inhibition by drug alone ([1]; 10 nM, time (day): 6) | growth inhibition by drug alone ([1]; 1000 nM, time (day): 3) | growth inhibition by drug alone ([1]; 1000 nM, time (day): 4) | growth inhibition by drug alone ([1]; 1000 nM, time (day): 5) | growth inhibition by drug alone ([1]; 1000 nM, time (day): 6) | growth inhibition by drug alone ([2]; 10 nM, time (day): 3) | growth inhibition by drug alone ([2]; 10 nM, time (day): 4) | growth inhibition by drug alone ([2]; 10 nM, time (day): 5) | growth inhibition by drug alone ([2]; 10 nM, time (day): 6) | growth inhibition by drug alone ([2]; 100 nM, time (day): 3) | growth inhibition by drug alone ([2]; 100 nM, time (day): 4) | growth inhibition by drug alone ([2]; 100 nM, time (day): 5) | growth inhibition by drug alone ([2]; 100 nM, time (day): 6) | growth inhibition by drug plus 177Lu-lilotomab satetraxetan ([3]; 10 nM, time (day): 3) | growth inhibition by drug plus 177Lu-lilotomab satetraxetan ([3]; 10 nM, time (day): 4) | growth inhibition by drug plus 177Lu-lilotomab satetraxetan ([3]; 10 nM, time (day): 5) | growth inhibition by drug plus 177Lu-lilotomab satetraxetan ([3]; 10 nM, time (day): 6) | growth inhibition by drug plus 177Lu-lilotomab satetraxetan ([3]; 1000 nM, time (day): 3) | growth inhibition by drug plus 177Lu-lilotomab satetraxetan ([3]; 1000 nM, time (day): 4) | growth inhibition by drug plus 177Lu-lilotomab satetraxetan ([3]; 1000 nM, time (day): 5) | growth inhibition by drug plus 177Lu-lilotomab satetraxetan ([3]; 1000 nM, time (day): 6) | growth inhibition by drug plus 177Lu-lilotomab satetraxetan ([4]; 10 nM, time (day): 3) | growth inhibition by drug plus 177Lu-lilotomab satetraxetan ([4]; 10 nM, time (day): 4) | growth inhibition by drug plus 177Lu-lilotomab satetraxetan ([4]; 10 nM, time (day): 5) | growth inhibition by drug plus 177Lu-lilotomab satetraxetan ([4]; 10 nM, time (day): 6) | growth inhibition by drug plus 177Lu-lilotomab satetraxetan ([4]; 100 nM, time (day): 3) | growth inhibition by drug plus 177Lu-lilotomab satetraxetan ([4]; 100 nM, time (day): 4) | growth inhibition by drug plus 177Lu-lilotomab satetraxetan ([4]; 100 nM, time (day): 5) | growth inhibition by drug plus 177Lu-lilotomab satetraxetan ([4]; 100 nM, time (day): 6) |
| --- | --- | --- | --- | --- | --- | --- | --- | --- | --- | --- | --- | --- | --- | --- | --- | --- | --- | --- | --- | --- | --- | --- | --- | --- | --- | --- | --- | --- | --- | --- | --- | --- |
| COc1nc(-c2ccc3c(c2)OCO3)n(-c2ccc(NC(=O)CSc3ccccc3)cc2)n1 [SecinH3] | -0.0611 | -0.0455 | -0.0236 | 0.124 | -0.143 | -0.0966 | -0.134 | -0.195 | -0.242 | -0.224 | -0.27 | -0.428 | -0.311 | -0.358 | -0.334 | -0.394 | -0.0793 | -0.0496 | -0.0101 | 0.122 | -0.197 | -0.087 | -0.0724 | -0.0297 | 0.275 | 0.448 | 0.482 | 0.494 | 0.323 | 0.424 | 0.437 | 0.419 |
| Cc1ccc(NC(=O)c2cccc(C(C)(C)C#N)c2)cc1Nc1ccc2ncn(C)c(=O)c2c1 | 0.0487 | 0.00122 | -0.0179 | -0.0294 | 0.157 | 0.159 | 0.087 | 0.137 | -0.0415 | -0.0437 | -0.0355 | -0.0473 | -0.346 | -0.245 | -0.279 | -0.339 | 0.00759 | 0.0624 | 0.11 | 0.17 | 0.173 | 0.189 | 0.164 | 0.263 | 0.556 | 0.622 | 0.643 | 0.651 | 0.432 | 0.547 | 0.564 | 0.563 |
